Data taken from PubChem BioAssay AID652162 (Broad Institute, 2013).
Out of some 350,000 compounds screened, about 840 (0.24%) were called active. No stated cut-off is given here; in the data, active means inhibition above about 10%; inactive means the rest. The list comes from a sample in which actives are over-represented; it also holds similar structures and randomly drawn compounds.

target: Toxin B (Clostridioides difficile) (UniProt P18177); test: TcdB glycohydrolase inhibitors, primary screen, biochemical, single point, plate reader (AID 652162); details: TcdB glycohydrolase enzymatic assay, at 9.99 µM, active compounds read high
Sequence (P18177 whole entry, looked up): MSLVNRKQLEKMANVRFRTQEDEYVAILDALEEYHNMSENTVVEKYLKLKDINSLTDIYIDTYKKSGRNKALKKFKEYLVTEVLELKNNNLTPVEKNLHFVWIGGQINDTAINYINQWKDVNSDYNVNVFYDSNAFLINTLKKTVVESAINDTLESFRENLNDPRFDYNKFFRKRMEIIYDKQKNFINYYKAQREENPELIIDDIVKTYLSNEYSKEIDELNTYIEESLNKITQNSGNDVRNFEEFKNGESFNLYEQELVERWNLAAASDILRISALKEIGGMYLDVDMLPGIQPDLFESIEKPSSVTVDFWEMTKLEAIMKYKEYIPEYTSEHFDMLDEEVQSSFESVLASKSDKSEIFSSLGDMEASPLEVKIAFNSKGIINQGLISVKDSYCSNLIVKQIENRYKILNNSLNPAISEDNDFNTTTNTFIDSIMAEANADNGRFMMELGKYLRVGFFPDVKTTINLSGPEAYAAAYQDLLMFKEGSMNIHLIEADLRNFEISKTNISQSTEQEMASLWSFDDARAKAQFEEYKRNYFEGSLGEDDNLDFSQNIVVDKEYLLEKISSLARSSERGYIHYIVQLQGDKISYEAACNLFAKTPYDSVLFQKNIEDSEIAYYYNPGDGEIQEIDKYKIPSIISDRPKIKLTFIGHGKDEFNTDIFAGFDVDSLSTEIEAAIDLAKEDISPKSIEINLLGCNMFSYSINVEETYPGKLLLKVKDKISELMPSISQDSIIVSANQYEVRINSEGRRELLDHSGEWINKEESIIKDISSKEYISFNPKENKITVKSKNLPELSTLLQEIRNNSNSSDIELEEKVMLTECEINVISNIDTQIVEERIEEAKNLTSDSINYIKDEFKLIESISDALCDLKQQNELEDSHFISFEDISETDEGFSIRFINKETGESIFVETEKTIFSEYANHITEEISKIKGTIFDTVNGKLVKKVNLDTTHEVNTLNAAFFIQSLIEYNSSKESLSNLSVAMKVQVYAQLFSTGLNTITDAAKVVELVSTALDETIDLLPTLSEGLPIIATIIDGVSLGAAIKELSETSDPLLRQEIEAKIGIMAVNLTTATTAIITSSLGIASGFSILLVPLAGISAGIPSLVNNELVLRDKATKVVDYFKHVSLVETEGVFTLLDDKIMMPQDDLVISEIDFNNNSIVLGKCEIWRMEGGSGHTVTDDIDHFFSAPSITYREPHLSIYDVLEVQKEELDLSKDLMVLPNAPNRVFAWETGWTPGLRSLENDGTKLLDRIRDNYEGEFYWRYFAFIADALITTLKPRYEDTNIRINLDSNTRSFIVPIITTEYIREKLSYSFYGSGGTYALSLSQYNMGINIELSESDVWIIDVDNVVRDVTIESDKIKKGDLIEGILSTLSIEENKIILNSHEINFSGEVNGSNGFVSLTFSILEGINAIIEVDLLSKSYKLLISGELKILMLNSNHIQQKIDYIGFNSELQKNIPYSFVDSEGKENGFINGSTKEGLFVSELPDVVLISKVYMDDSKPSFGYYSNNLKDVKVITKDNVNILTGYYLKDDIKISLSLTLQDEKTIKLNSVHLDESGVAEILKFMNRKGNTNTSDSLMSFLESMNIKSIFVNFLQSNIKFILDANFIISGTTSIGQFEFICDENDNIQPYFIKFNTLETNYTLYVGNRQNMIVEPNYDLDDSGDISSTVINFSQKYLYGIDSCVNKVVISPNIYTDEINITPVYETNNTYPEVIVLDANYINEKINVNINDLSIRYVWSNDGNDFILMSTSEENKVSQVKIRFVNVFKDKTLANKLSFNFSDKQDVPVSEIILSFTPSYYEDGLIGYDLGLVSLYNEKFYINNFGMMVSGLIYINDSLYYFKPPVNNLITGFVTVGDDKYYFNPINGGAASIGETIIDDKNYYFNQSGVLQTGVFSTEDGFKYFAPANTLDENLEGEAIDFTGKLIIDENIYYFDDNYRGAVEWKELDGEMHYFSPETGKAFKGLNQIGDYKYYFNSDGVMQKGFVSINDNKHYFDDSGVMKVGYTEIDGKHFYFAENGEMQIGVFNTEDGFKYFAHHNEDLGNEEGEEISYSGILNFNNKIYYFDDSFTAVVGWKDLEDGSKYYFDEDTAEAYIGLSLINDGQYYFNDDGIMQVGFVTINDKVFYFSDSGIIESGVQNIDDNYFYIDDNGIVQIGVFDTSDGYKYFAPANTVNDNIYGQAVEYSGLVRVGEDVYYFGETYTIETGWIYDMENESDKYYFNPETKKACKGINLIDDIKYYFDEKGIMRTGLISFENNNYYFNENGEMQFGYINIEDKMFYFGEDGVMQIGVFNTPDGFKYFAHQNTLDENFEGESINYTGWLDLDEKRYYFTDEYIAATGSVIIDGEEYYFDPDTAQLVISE

Row | Structure (SMILES) | inhibition
1 | COC(=O)C1=C[C@@H](C(=O)OC)[C@@H]2C3=C(C(=O)[C@]2(C)NC(=O)c2ccccc2)[C@H](C)n2c(=O)n(C)c(=O)n2[C@@H]3C1 | 11.2% (active)
2 | Cc1cc(C(=O)Nc2ccc3c(c2)C(=O)N(C)[C@H]2CC[C@H](CC(=O)NCC(F)(F)F)O[C@@H]2CO3)no1 | -0.366% (inactive)
3 | N#C[C@@H]1[C@H](c2ccccc2-c2cccc(F)c2)[C@@H](CO)N1C(=O)CN1CCOCC1 | -0.655% (inactive)
4 | CC(=O)C1=CCC(c2ccccc2)N(S(=O)(=O)c2ccc(C)cc2)C1 (stereo not given) | 13.2% (active)
5 | O=C(COC(=O)c1cccc(Cl)c1)Nc1ccc2[nH]c(=O)[nH]c2c1 | -0.403% (inactive)
6 | CCOC(=O)CNC(=O)CSc1ncccc1-c1nc2ccccc2[nH]1 | -7.68% (inactive)
7 | C[C@@H]1CCCCO[C@@H](CN(C)C(=O)NC2CCCCC2)[C@@H](C)CN([C@H](C)CO)C(=O)c2cc(NC(=O)CCCCCC(=O)Nc3ccccc3N)ccc2O1 | 0.319% (inactive)
8 | COc1ccc(C(C)NC(=O)C23CC4CC(CC(C4)C2)C3)cc1 (stereo not given) | 0.441% (inactive)
9 | O=C(NNC(=O)c1csc(-c2cccnc2)n1)Nc1ccc(Cl)cc1 | 0.087% (inactive)
10 | C[C@@H]1CN([C@@H](C)CO)C(=O)c2cc(NC(=O)Nc3ccc(C(F)(F)F)cc3)ccc2O[C@@H](C)CCCCO[C@@H]1CN(C)C(=O)Nc1cccc2ccccc12 | -0.569% (inactive)
11 | COc1cccc(OC)c1C(=O)NC(=S)NCc1ccco1 | 1.13% (inactive)
12 | C[C@H](CO)N1C[C@H](C)[C@@H](CN(C)C(=O)Nc2cccc3ccccc23)Oc2c(NS(=O)(=O)c3ccccc3)cccc2C1=O | -1.06% (inactive)
13 | O=C(C[C@@H]1C[C@@H]2c3cc(NS(=O)(=O)c4ccc(F)cc4)ccc3O[C@@H]2[C@H](CO)O1)NCc1cc(F)ccc1F | -0.254% (inactive)
14 | O=C(C[C@@H]1CC[C@@H]2[C@H](COC[C@H](O)CN2CC2CCOCC2)O1)NCC1CCCCC1 | 0.565% (inactive)
15 | C/C=C/c1ccc([C@@H]2[C@@H](CO)N(C(=O)c3ccccc3)C23CN(C(C)=O)C3)cc1 | 1.41% (inactive)
16 | CC(C)NC(=O)N(C)C[C@@H]1Oc2ccc(NS(=O)(=O)c3ccccc3)cc2C(=O)N([C@@H](C)CO)C[C@H]1C | 1% (inactive)
17 | COc1cccc(-n2c(=S)sc3c(=O)n(-c4ccccc4OC)c(SCC4OCCO4)nc32)c1 | 1.51% (inactive)
18 | Cc1ccccc1-n1c(SCC(=O)Nc2cccc3ccccc23)nc(O)cc1=O | 1.39% (inactive)
19 | Cc1noc(C)c1S(=O)(=O)Nc1ccc2c(c1)CC(=O)N([C@@H](C)CO)C[C@@H](C)[C@H](CN(C)S(=O)(=O)c1cccs1)O2 | 1.18% (inactive)
